A number with no mark means an inactive call. Active and inactive are the calls of the source.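 How the source made its calls: active means fitted half-maximal concentration AC50 at or below ten times the highest valid tested dose, with signal falling as DNA is displaced (actives reach about 34 µM in these data); inconclusive means flat fit at moderate signal loss, or poor fit quality; inactive means the rest, including signal rising instead of falling.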
Experiment: acridine orange-DNA binding displacement – biochemical, fluorescence polarization, cherry-picked samples, set 2, artefact control for KSHV LANA DNA-binding inhibitor project, dose response (AID 504727);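 on activity change, negative = DNA displacement: 0% = median of neutral control wells and -100% = mitoxantrone positive control wells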
Settings: series mostly up to 35 µM; activity change, negative = DNA displacement: at the top concentration

| Compound | activity change, negative = DNA displacement | AC50 |
| --- | --- | --- |
| CCCCN(C(=O)C(C)Oc1ccc(Br)cc1)c1c(N)n(CC(C)C)c(=O)[nH]c1=O (stereo not drawn) | 2.88% |  |
| O=c1ccc2cc3c4c(c2o1)CCCN4CCC3 |  | 15.1 µM (active) |
| Clc1ccc(-c2nnc3sc(-c4ccc(Br)o4)nn23)cc1 | 3.69% |  |
| Cc1noc(C)c1C(=O)N1CCN(c2ccc(OCc3ccccc3)cc2)CC1 | -11.9% |  |
| CCC(Sc1ncccc1C(=O)O)C(=O)N1CCCC1 (stereo not drawn) | 6.54% |  |
| Cc1cc(/C=N/Nc2ccc([N+](=O)[O-])cn2)c(C)n1-c1cccc(C(=O)O)c1 | 17.9% |  |
| COc1ccc2ccccc2c1C(O)c1nccn1C (stereo not drawn) |  | 4.01 µM (active) |
| NS(=O)(=O)c1ccc(N=Nc2c[nH]c(=O)c(O)c2)cc1 |  | 15.8 µM (active) |
| CCCCN(C(=O)CSc1nnc(-c2ccc(Cl)cc2)o1)c1c(N)n(CC(C)C)c(=O)[nH]c1=O | 6.07% |  |
| CCN(C(=O)COC(=O)CCCOc1ccc(Cl)cc1C)c1c(N)n(Cc2ccccc2)c(=O)[nH]c1=O | -10.8% |  |
| N#C/C(=C\c1ccc(-c2ccccc2[N+](=O)[O-])o1)C(N)=O | 2.11% |  |
| COc1ccc(NC(=O)CN(C)CC(=O)Nc2ccc(N3CCOCC3)cc2)c([N+](=O)[O-])c1 | -1.51% |  |
| COc1ccc(-c2csc(NC(=O)CSc3nc(C)nc4sc(C(=O)O)c(C)c34)n2)cc1 | 23.2% |  |
| COc1cccc(C2CC(=O)Nc3cc4c(cc32)CCC4)c1 (stereo not drawn) | -1.39% |  |
| N=C1/C(=C\c2ccc(Br)o2)C(=O)N=C2SC(CC(=O)N3CCOCC3)=NN12 | 6.11% |  |
| COc1cc(-c2ccc(Nc3ccccc3C(=O)O)c(OC)c2)ccc1Nc1ccccc1C(=O)O | 4.89% |  |
| CCN(C(=O)c1cccc(S(=O)(=O)N2CCc3ccccc32)c1)C1CCS(=O)(=O)C1 (stereo not drawn) | 1.43% |  |
| CCOC(=O)c1sc(NC(=O)CSC(=S)N2CCN(C)CC2)nc1C | 2.26% |  |
| O=C(Nc1ccccc1F)c1coc(=O)c(Br)c1 | 3.69% |  |

| Compound | activity change, negative = DNA displacement | AC50 |
| --- | --- | --- |
| Cc1ccccc1C1=C/C(=C(\SS/C(C(=O)c2ccc(OCC(=O)O)c(Cl)c2Cl)=C2\C=C(c3ccccc3C)SS2)C(=O)c2ccc(OCC(=O)O)c(Cl)c2Cl)SS1 | 7.96% |  |
| O=C(O)C1Nc2c(O)cc(Cl)c([N+](=O)[O-])c2C2C=CCC12 (stereo not drawn) | -18% |  |
| Cc1ccc(S(=O)(=O)Nc2ccc(Br)cc2C(NCC(=O)O)c2ccccc2)cc1 (stereo not drawn) | -0.652% |  |
| O=C(/C=C\c1ccccc1)Oc1cccc2cccnc12 | -4.77% |  |
| Cc1cc(C)nc(SCC(=O)N/N=C/c2cc(C)n(-c3ccccc3C)c2C)n1 | -4.94% |  |
| CC1=NN(c2cccc(C(=O)O)c2)C(=O)/C1=C\C=C\c1ccco1 | 1.93% |  |
| C/C(=N\Nc1nc2c(s1)CCCC2)c1ccc(Cl)cc1 | 5.41% |  |
| O=C1CN=C(Nc2ccccc2Cl)N1Cc1ccc2c(c1)OCO2 | 1.88% |  |
| Nc1nc(-c2ccc(C(=O)O)cc2)cs1 | 2.05% |  |
| Cc1ccccc1NC(=S)NC(C)CCc1ccccc1 (stereo not drawn) | 0.759% |  |
| Cc1ccc(NS(=O)(=O)c2ccc(C(=O)NCCCN3CCCC3=O)cc2)cc1 | 2.52% |  |
| O=S(=O)(O)c1cccc2cccc(Nc3ccccc3)c12 | 1.33% |  |
| COc1ccc(C2C(C(=O)c3cccs3)=C(O)C(=O)N2c2nncs2)cc1 (stereo not drawn) |  | 3.42 µM (active) |
| CN1CCN(CCCNC(=O)c2cc3c(-c4ccc(Cl)cc4)nn(C)c3s2)CC1 | -6.74% |  |
| Cc1cc(-c2nnc(SCC(=O)Nc3ccccc3)n2C)no1 | 4.5% |  |
| COC(=O)Cn1c(=NC(=O)c2sc3ccccc3c2Cl)sc2cc(S(N)(=O)=O)ccc21 | 9.39% |  |
| Cc1cnc(NC(=O)Cc2c[nH]c3ccccc23)s1 | 0.01% |  |
| O=C(CSc1cccc2cccnc12)N/N=C/c1ccc(O)cc1 | -0.88% |  |
| C=CCN1C(=O)/C(=c2\sc3nc(=O)c(Cc4ccccc4Cl)nn3c2=O)c2ccccc21 | 7.68% |  |

Reference: PubChem BioAssay AID504727 (Broad Institute, 2011)
